Assay results: PubChem BioAssay AID1347406
Active and inactive are the calls of the source.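 How the source made its calls: active means IC50, the dose giving half inhibition, at or below 10 µM; inconclusive means IC50 above 10 µM up to 20 µM; inactive means IC50 over 20 µM.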

These molecules were tested against Ubiquitin-like modifier-activating enzyme 1 (Homo sapiens) (UniProt P22314) (assay: inhibition of ubiquitin E1 thioester formation – biochemical, gel-based, fluorescent Ub (AID 1347406)). Conditions: fluorescent Ub gel imaging.
Chain of Ubiquitin-like modifier-activating enzyme 1 (Homo sapiens) (P22314 whole entry, looked up): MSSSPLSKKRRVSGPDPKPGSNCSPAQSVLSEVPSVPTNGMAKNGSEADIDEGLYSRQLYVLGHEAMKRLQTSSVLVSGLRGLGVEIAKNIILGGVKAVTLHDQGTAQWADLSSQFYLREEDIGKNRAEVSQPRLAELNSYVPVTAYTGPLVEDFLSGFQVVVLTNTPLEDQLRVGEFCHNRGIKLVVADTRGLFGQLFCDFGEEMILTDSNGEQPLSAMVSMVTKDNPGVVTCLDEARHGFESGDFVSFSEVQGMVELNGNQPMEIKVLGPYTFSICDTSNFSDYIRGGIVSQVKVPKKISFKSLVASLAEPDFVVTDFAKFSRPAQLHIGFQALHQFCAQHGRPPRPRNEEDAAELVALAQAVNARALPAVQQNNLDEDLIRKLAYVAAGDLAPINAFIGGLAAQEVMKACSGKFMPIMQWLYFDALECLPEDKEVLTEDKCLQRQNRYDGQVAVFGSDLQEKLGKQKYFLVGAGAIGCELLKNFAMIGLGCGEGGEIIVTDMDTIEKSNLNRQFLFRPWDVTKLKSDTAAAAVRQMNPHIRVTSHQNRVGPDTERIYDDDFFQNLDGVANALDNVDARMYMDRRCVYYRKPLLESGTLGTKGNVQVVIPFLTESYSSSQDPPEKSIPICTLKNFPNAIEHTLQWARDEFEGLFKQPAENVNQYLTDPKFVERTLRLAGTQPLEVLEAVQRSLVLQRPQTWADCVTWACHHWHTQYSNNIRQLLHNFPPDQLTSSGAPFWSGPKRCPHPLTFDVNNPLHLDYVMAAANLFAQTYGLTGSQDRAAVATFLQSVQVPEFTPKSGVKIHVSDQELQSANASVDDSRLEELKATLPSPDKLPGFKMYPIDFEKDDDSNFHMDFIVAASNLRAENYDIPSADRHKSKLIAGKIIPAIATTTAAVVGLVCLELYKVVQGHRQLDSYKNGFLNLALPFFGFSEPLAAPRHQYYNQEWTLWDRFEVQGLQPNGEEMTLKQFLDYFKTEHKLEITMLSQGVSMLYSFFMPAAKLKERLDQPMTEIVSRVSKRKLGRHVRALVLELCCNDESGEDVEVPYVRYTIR

outcome, inactive:
CNc1ccccc(C(=O)C=Cc2ccc3c(c2)OCO3)c1=O inactive; >50 µM
CCNc1ccc(Br)cc(C(=O)/C=C/c2c(Cl)cccc2Cl)c1=O inactive; >50 µM
CCOc1ccc2nc3cc(NC(=O)c4ccco4)ccc3c(N)c2c1 inactive; >50 µM
CN(CCC(=O)C=Cc1ccc(Cl)c(Cl)c1)CCc1ccc2c(c1)OCO2 inactive; >50 µM
NCCCSc1nc2c(c(=O)n1Cc1ccccc1)C1(CCCCC1)Cc1ccccc1-2 inactive; >50 µM
CCCCCCCCCOc1ccc(C#CC(=O)O)cc1
CCOC(=O)c1c(NC(=O)CCC(=O)O)sc(C)c1-c1ccc(CC(C)C)cc1 inactive; >50 µM
